# Assay results from PubChem BioAssay (Tox21).
# Results filed as inconclusive are left out. The source made the active and inactive calls. Unless noted, calls follow the shape of the full dose curve.
# Assay: qHTS assay to identify small molecule agonists of the endoplasmic reticulum stress response signaling pathway (AID 1159516; active = well fitted activation curve with a large enough effect in the signal ratio in the repeat runs, not every such curve was filed as active; the % refers to the signal ratio)
# Details: ESRE-bla HeLa, ER stress beta-lactamase reporter, 5 h; series mostly up to 61 µM
# Procedure, shortened: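 ER stress element reporter (bla) in HeLa. 1,500 cells/well, overnight attachment; 5 hr compound; 2 hr RT substrate; dual-emission fluorescence.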
row,Structure (SMILES),outcome
1,COc1ccc(/C=C/S(=O)(=O)NC(=O)c2ccc(C)cc2Cl)cc1,inactive
2,O=C(Cl)c1cc(Cl)cc(Cl)c1,inactive
3,O=C(NC1CCN(CCc2c[nH]c3ccccc23)CC1)c1ccccc1,inactive
4,Cc1ccccc1CCO,inactive
5,O=C1CCCN1CCO,inactive
6,S=c1[nH][nH]c(=S)s1,inactive
7,CC(C)CCCCCOC(=O)CS,inactive
8,CC(=O)CC/C=C(\C)CC/C=C(\C)CC/C=C(\C)CCC=C(C)C,inactive
9,CC/C=C/CCO,inactive
10,O=C(N[C@@H](Cc1ccccc1)[C@@H](O)C(=O)N1C[C@@H](O)[C@@H](O)C1)c1cc2cc(Cl)ccc2[nH]1,inactive
11,C=CC(=O)OCCCCCCCCCC,inactive
12,CCOc1cc(OCC)c(C(C)=O)cc1OCC,inactive
13,O=C(O)c1ccccc1[N+](=O)[O-],inactive
14,CCCCCCCCNC,inactive
15,C[Si](C)(C)O[Si](C)(C)O[Si](C)(C)C,inactive
16,CC(C)CCCCCCCOC(=O)c1ccc(C(=O)OCCCCCCCC(C)C)c(C(=O)OCCCCCCCC(C)C)c1,inactive
17,Nc1ccc(-c2ccc(F)cc2)cc1,inactive
18,O=C(O)c1cc(C(=O)O)cc([N+](=O)[O-])c1,inactive
19,CC(C)C/C=C(\C=O)c1ccccc1,inactive
20,CC(C)(Cc1c[nH]c2ccccc12)NCC(O)COc1ccccc1C#N (stereo not given),inactive
21,O=P(c1ccccc1)(c1ccccc1)c1ccccc1,inactive
22,C=C[Si]1(C)O[Si](C)(C=C)O[Si](C)(C=C)O[Si](C)(C=C)O1 (stereo not given),inactive
23,O=C(O)c1ccc(O)c(O)c1,inactive
24,CC(=O)c1ccc(Cl)c(Cl)c1Cl,inactive
25,Nc1ccc(F)cc1F,inactive
26,CCN(CC)CC(=O)OCC(=O)[C@@]1(O)CC[C@H]2[C@@H]3CCC4=CC(=O)CC[C@]4(C)[C@H]3[C@@H](O)C[C@@]21C,inactive

# Assay: qHTS assay to identify small molecule agonists of the endoplasmic reticulum stress response signaling pathway - cell viability counter screen (AID 1159517);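 also: HeLa cells carrying an ER stress response element beta-lactamase reporter; nearly all actives have a fitted effect of over 50% in size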
# Details: ESRE-bla HeLa viability, CellTiter-Glo luminescence, 5 h; series mostly up to 61 µM
# Procedure, shortened: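 Counter-screen wells were identical to the reporter wells. Cells were plated at 1,500 per well and dosed for 5 hr, then read for luminescence 30 min after CellTiter-Glo addition.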
row,Structure (SMILES),outcome
1,COc1ccc(/C=C/S(=O)(=O)NC(=O)c2ccc(C)cc2Cl)cc1,inactive
2,O=C(Cl)c1cc(Cl)cc(Cl)c1,inactive
3,O=C(NC1CCN(CCc2c[nH]c3ccccc23)CC1)c1ccccc1,inactive
4,Cc1ccccc1CCO,inactive
5,Cc1c(N=C=O)cccc1N=C=O,inactive
6,CC(C)Cc1nccs1,inactive
7,O=C1CCCN1CCO,inactive
8,CC/C=C\CCO,inactive
9,S=c1[nH][nH]c(=S)s1,inactive
10,CC(C)CCCCCOC(=O)CS,inactive
11,CC(=O)CC/C=C(\C)CC/C=C(\C)CC/C=C(\C)CCC=C(C)C,inactive
12,CC/C=C/CCO,inactive
13,CCCCCCC/C=C/C=O,inactive
14,CCOCCn1c(N2CCCN(C)CC2)nc2ccccc21,inactive
15,CC(C)C[C@H](NC(=O)[C@H](Cc1ccccc1)NC(=O)c1cnccn1)B(O)O,inactive
16,O=C(N[C@@H](Cc1ccccc1)[C@@H](O)C(=O)N1C[C@@H](O)[C@@H](O)C1)c1cc2cc(Cl)ccc2[nH]1,inactive
17,C=CC(=O)OCCCCCCCCCC,inactive
18,CCOc1cc(OCC)c(C(C)=O)cc1OCC,inactive
19,COc1ccc(/C=C/c2cc(OC)cc(=O)o2)cc1,inactive
20,O=C(O)c1ccccc1[N+](=O)[O-],inactive

row,Structure (SMILES),outcome
1,CCCCCCCCNC,inactive
2,C[Si](C)(C)O[Si](C)(C)O[Si](C)(C)C,inactive
3,CC(C)CCCCCCCOC(=O)c1ccc(C(=O)OCCCCCCCC(C)C)c(C(=O)OCCCCCCCC(C)C)c1,inactive
4,Nc1ccc(-c2ccc(F)cc2)cc1,inactive
5,Nc1ccc(C(=O)Oc2ccccc2)c(O)c1,inactive
6,O=C(O)c1cc(C(=O)O)cc([N+](=O)[O-])c1,inactive
7,CC(C)C/C=C(\C=O)c1ccccc1,inactive
8,CC(C)(Cc1c[nH]c2ccccc12)NCC(O)COc1ccccc1C#N (stereo not given),inactive
9,O=P(c1ccccc1)(c1ccccc1)c1ccccc1,inactive
10,COc1cc(C)c(Cc2cnc(N)nc2N)cc1OC,inactive
11,C=C[Si]1(C)O[Si](C)(C=C)O[Si](C)(C=C)O[Si](C)(C=C)O1 (stereo not given),inactive
12,O=C(O)c1ccc(O)c(O)c1,inactive
13,O=[N+]([O-])c1ccc(Cl)cc1Cl,inactive
14,O=C(O)c1ccccc1-n1cc(C(=O)O)c(=O)c2cc(Nc3c(F)cc(F)cc3Cl)c(Cl)cc21,inactive
15,Cc1c(Cl)cccc1[N+](=O)[O-],inactive
16,CC(=O)c1ccc(Cl)c(Cl)c1Cl,inactive
17,Nc1ccc(F)cc1F,inactive
18,C/C(=C\C(C)CC(C)CC(C)C)C1CC(=O)OC1=O (stereo not given),inactive
19,CCN(CC)CC(=O)OCC(=O)[C@@]1(O)CC[C@H]2[C@@H]3CCC4=CC(=O)CC[C@]4(C)[C@H]3[C@@H](O)C[C@@]21C,inactive
